# From the supplement of paper PMC4894684
# Where a name gives a salt, the structure may show the parent alone. ± gives the standard deviation of the averaged measurements.
# System: Toxoplasma gondii RH (in HFF)
# Assay: parasite growth relative to the screen mean (all compounds = 100%); higher = less inhibition of parasite growth
# Settings: 5 µM; 72 h; oxygen 21 %
# How it was run: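 Each value is parasite growth expressed against the screen mean, averaged over two screens, where the mean of all compounds = 100%. The screen used 5 µM final compound on confluent human foreskin fibroblasts infected with RH β-Gal–GFP Toxoplasma (MOI 1:5) within 2 h and grown 72 h at 21% O2. Parasite number was measured by a CPRG β-Gal assay against in-plate standard curves.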
row,Compound,parasite growth
1,O=C1CCc2c(ccc3ccccc23)O1 [Splitomicin],149 ± 2.2%
2,CC(C)C[C@H](NC(=O)N1CCCCCC1)C(=O)N[C@H](Cc1cn(C)c2ccccc12)C(=O)N[C@H](Cc1ccccn1)C(=O)O,98.9 ± 45%
3,Clc1cccc(Nc2nnc(-c3ccccc3)c3ccccc23)c1,143.2 ± 1.4%
4,CS(=O)(=O)Nc1c(O)ccc2c1CCCC2C1=NCCN1 (centres undefined),101 ± 12%
5,COc1ccc(-c2nc(C(=O)N3CCN(C)CC3)sc2-c2ccc(OC)cc2)cc1,112 ± 21%
6,CC(=N)NCCCC[C@H](N)C(=O)O [L-NIL hydrochloride],130 ± 15%
7,COC(=O)C1=C(C)NC(C)=C(C(=O)OC)C1c1ccccc1[N+](=O)[O-] [Nifedipine],110 ± 36%
8,CC(Oc1ccc(O)cc1)(P(=O)(O)O)P(=O)(O)O,101 ± 21%
9,O=S(=O)(NCCNC/C=C/c1ccc(Br)cc1)c1cccc2cnccc12 [H 89 dihydrochloride],26.2 ± 27%
10,c1ccc(N2CCN(Cc3nc4ccccc4[nH]3)CC2)nc1 [ABT 724 trihydrochloride],98.1 ± 12%
11,COc1ccccc1N1CCN(CCCNc2cc(=O)n(C)c(=O)n2C)CC1 [Urapidil hydrochloride],105 ± 3.7%
12,"CCS(=O)(=O)N(C)[C@H]1c2cc(C#N)ccc2OC(C)(C)[C@@H]1O [(-)-[3R,4S]-Chromanol 293B]",121 ± 9.2%
13,O=C(O)Cc1nn(Cc2ccc(Br)cc2F)c(=O)c2ccccc12 [Statil],91.7 ± 26%
14,CC(=O)Nc1ccc(O)cc1 [Acetaminophen],105 ± 2.7%
15,N[C@@H]1CCN(O)C1=O,97.4 ± 22%
16,CCCCCCCC/C=C\CCCCCCCC(N)=O [Oleamide],74.8 ± 12%
17,O=C1NC(c2cccc([N+](=O)[O-])c2)=CCN1c1ccccc1O [Icilin],128 ± 36%
18,CCCCCCCCCCCC1=C(O)C(=O)C=C(O)C1=O [Embelin],122 ± 4.3%
19,O=C(Cc1ccccc1)Nc1nc2ccc(Cl)cc2c2nc(-c3ccco3)nn12,121 ± 57%
20,Nc1nccc(-c2ccc3noc(-c4ccc(Cl)cc4)c3c2)n1 [PIM 1 Inhibitor 2],69.9 ± 15%

row,Compound,parasite growth
1,COC(=O)C1=C(C)NC(C)=C(C(=O)OCCSc2ccccc2)C1C (centres undefined),146 ± 12%
2,CCN1CCC[C@H]1CNC(=O)c1c(O)c(Cl)cc(Cl)c1OC [Raclopride],138 ± 25%
3,COc1ccc([C@@H]2CNC(=O)C2)cc1OC1CCCC1 [(R)-(-)-Rolipram],106 ± 6%
4,O=C(Nc1ccccc1)N[C@@H]1C[C@@H](C(=O)O)Nc2cc(Cl)cc(Cl)c21,104 ± 3.9%
5,CN1CC(=O)N=C1NC(=O)Nc1cccc(Cl)c1 [Fenobam],134 ± 5.3%
6,CC(C)n1nnc2cc(C(=O)O)ccc21,81.9 ± 22%
7,CN(C(=O)CCCOc1ccc2[nH]c(=O)ccc2c1)C1CCCCC1 [Cilostamide],69.6 ± 26%
8,CN(C)C(=O)C(CCN1CCC(O)(c2ccc(Cl)cc2)CC1)(c1ccccc1)c1ccccc1 [Loperamide hydrochloride],20.6 ± 19%
9,O=C(Nc1ccc([N+](=O)[O-])cc1O)Nc1ccccc1Br,107 ± 21%
10,O=C(O)c1cc(O)c2ccc(Cl)cc2n1 [7-Chlorokynurenic acid],119 ± 9.9%
11,O=C1c2ccccc2S(=O)(=O)N1CCCCN1CCN(c2ncccn2)CC1 [Ipsapirone],160 ± 46%
12,[O-][S+](c1ccccc1)c1ccc2nnnn2n1 (centres undefined),111.89 ± 0.016%
13,CCc1ccc(OCc2ccccc2C(=O)Nc2ccc3nc(C)cc(N)c3c2)cc1,< 0%
14,CN1[C@@H]2CC[C@H]1C[C@@H](OC(=O)c1c[nH]c3ccccc13)C2 [Tropisetron hydrochloride],106 ± 3.1%
15,Cc1cc(C)c(S(=O)(=O)Nc2ccccc2C(F)(F)F)c(C)c1,145 ± 10%
16,O=C(/C=C/c1ccc(O)c(O)c1)O[C@H](Cc1ccc(O)c(O)c1)C(=O)O [Rosmarinic acid],110 ± 5.5%
17,Cc1c[nH]c(=O)n(CCCN2CCN(c3ccccc3OCC(F)(F)F)CC2)c1=O,116 ± 6.9%
18,CN(CCCN1c2ccccc2CCc2ccccc21)CC(=O)c1ccc(Cl)cc1 [Lofepramine],185.3 ± 1.1%
19,OC(CN1CCN(c2cccc(Cl)c2)CC1)C(c1ccccc1)c1ccccc1 (centres undefined),147 ± 28%
